Measured values as given in PubChem BioAssay.
Active and inactive are the calls of the source. Unless noted, no rule for the calls is given here.

Key:
[1] = tested on: Wnt5a (protein binding on small-molecule microarray); experiment: small molecules binding Wnt5a protein – biophysical, small-molecule microarray, 635/667 nm fluorescence, primary screen (AID 1142); details: 635 nm fluorescence, higher = more signal;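 also: fluorescence read at 667 nm with signal to noise per printed feature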
[2] = ATP-based viability of Huh7 replicon cells – cell-based, CellTiter-Glo luminescence, basal, 48 h, cytotoxicity control for HCV replication inhibitor project, primary screen (AID 1143); details: higher = more signal, called active from +8 up or from −8 down;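 also: Huh7 hepatoma cells carrying a hepatitis C replication reporter with no stimulus; test concentration not given here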
[3] = Pseudomonas biofilm growth suppression – PAO1 strain, BacTiter-Glo luminescence, LB-PBS, primary screen (AID 1144); details: P. aeruginosa PAO1 biofilm, 12 h, higher = more signal
[4] = basal CRE-LacZ reporter activity in PC12 – cell-based, unstimulated, primary screen (AID 1145); details: no forskolin, luminescence, 4.5 h, higher = more signal, called active from +8 up or from −8 down
[5] = forskolin-driven CRE-LacZ activity in PC12 – cell-based, CRE-LacZ reporter, forskolin-stimulated, primary screen (AID 1146); details: luminescence, 4.5 h, higher = more signal, called active from +8 up or from −8 down;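 also: PC12 cells with 6xCRE LacZ reporter stimulated by forskolin 10 µM; beta-galactosidase reporter signal reflecting CREB driven transcription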
[6] = target: Streptavidin (Streptomyces avidinii) (UniProt P22629); experiment: compounds binding control protein streptavidin – biophysical, small-molecule microarray, 635/667 nm fluorescence, artefact control for SMM compound annotation, primary screen (AID 1147); details: higher = more signal;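 also: signal reflects streptavidin binding to arrayed compounds as a control protein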
[7] = probe aInhba binding on compound microarray – biochemical, small-molecule microarray, 635/667 nm fluorescence, primary screen (AID 1148); details: higher = more signal;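 also: score merges 667nm spot fluorescence with signal-to-noise for antibody binding to printed compounds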
Torsin-1A (Homo sapiens) [8] = target: Torsin-1A (Homo sapiens) (UniProt O14656); experiment: TOR1A wild-type binding on microarray – cell lysate, small-molecule microarray, lysate, 635/667 nm, primary screen (AID 1149); details: COS7 hTOR1A-WT lysate, 635 nm fluorescence, higher = more signal
Torsin-1A (Homo sapiens) [9] = target: Torsin-1A (Homo sapiens) (UniProt O14656); experiment: torsin A mutant lysate binding on microarrays – cell lysate, small-molecule microarray, COS7 lysate, 635/667 nm fluorescence, primary screen (AID 1150); details: COS7 hTOR1A mutant lysate, 635 nm fluorescence, higher = more signal;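 also: score pools 667 nm emission and signal to noise measuring lysate protein binding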
[10] = tested on: Sonic hedgehog protein (Shh); experiment: Sonic hedgehog microarray binding compounds – biochemical, small-molecule microarray, 635/667 nm fluorescence, primary screen (AID 1151); details: 635 nm fluorescence, higher = more signal;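 also: Shh protein binding to compounds spotted on small-molecule microarray slides; score combines spot fluorescence intensity with signal-to-noise across triplicate slides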
[11] = optical density shifts of acrAB sulA E. coli – strain DRC41, OD650, 48 h, E. coli filamentation inducer project, primary screen (AID 1152); details: higher = more signal, called active from +8 up or from −8 down;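 also: E. coli MC1000 strain DRC41 lacking acrAB efflux pump and sulA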
[12] = probe aLefty1 binding on compound microarray – biochemical, small-molecule microarray, 635/667 nm fluorescence, primary screen (AID 1153); details: higher = more signal;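 also: score merges spot fluorescence with signal-to-noise ratio from the scanned slide images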
[13] = plasmodial surface anion channel blockers, osmotic lysis – cell-based, P. falciparum Indochina, OD700, 1 h, primary screen (AID 1154); details: P. falciparum Indochina infected RBC osmotic lysis, higher = more signal, called active from +8 up or from −8 down
[14] = plasmodial surface anion channel blockers, osmotic lysis – cell-based, P. falciparum Indochina, OD700, 2 h, primary screen (AID 1155);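 also: lysis reports solute entry through the parasite surface anion channel PSAC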; details: P. falciparum Indochina infected erythrocytes, higher = more signal, called active from +8 up or from −8 down
[15] = changes in parasitized red cell lysis, either direction – P. falciparum Indochina, OD700, 3 h, PSAC antagonist project, primary screen (AID 1156); details: P. falciparum-infected erythrocytes, osmotic lysis, higher = more signal, called active from +8 up or from −8 down
[16] = plasmodial surface anion channel blockers, osmotic lysis – cell-based, P. falciparum Indochina, OD700, 18 h, primary screen (AID 1157); details: P. falciparum Indochina infected erythrocytes, osmotic lysis OD700, 18 h; higher = more signal, called active from +8 up or from −8 down
[17] = S6 kinase pathway phospho-S6 level changes – cell-based, A549, cytoblot, luminescence, serum-stimulated, primary screen (AID 1158); details: 5 h, higher = more signal;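 also: serum-stimulated A549 lung adenocarcinoma cells; signal is phosphorylated S6 detected by cytoblot immunostaining with HRP secondary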
[18] = target: NADPH oxidase 2 (Homo sapiens) (UniProt P04839); experiment: compounds shifting NOX2 Amplex Red fluorescence – cell-based, HEK293-NOX2, PMA-stimulated, NOX inhibitor project, primary screen (AID 1159); details: 45 min, higher = more signal, called active from +8 up or from −8 down; also: test concentration not given here
[19] = target: NADPH oxidase 4 (Homo sapiens) (UniProt Q9NPH5); experiment: compounds shifting NOX4 Amplex Red fluorescence – cell-based, HEK293-NOX4, tetracycline-induced, NOX inhibitor project, primary screen (AID 1160); details: HEK293-NOX4, Amplex Red H2O2 fluorescence, 45 min; higher = more signal, called active from +8 up or from −8 down
[20] = target: NADPH oxidase 5 (Homo sapiens) (UniProt Q96PH1); experiment: compounds shifting NOX5 Amplex Red fluorescence – cell-based, HEK293-NOX5, NOX inhibitor project, primary screen (AID 1161); details: HEK293-NOX5, ionomycin, 45 min, higher = more signal
NADPH oxidase 5 (Homo sapiens), sequence (Q96PH1 whole entry, looked up): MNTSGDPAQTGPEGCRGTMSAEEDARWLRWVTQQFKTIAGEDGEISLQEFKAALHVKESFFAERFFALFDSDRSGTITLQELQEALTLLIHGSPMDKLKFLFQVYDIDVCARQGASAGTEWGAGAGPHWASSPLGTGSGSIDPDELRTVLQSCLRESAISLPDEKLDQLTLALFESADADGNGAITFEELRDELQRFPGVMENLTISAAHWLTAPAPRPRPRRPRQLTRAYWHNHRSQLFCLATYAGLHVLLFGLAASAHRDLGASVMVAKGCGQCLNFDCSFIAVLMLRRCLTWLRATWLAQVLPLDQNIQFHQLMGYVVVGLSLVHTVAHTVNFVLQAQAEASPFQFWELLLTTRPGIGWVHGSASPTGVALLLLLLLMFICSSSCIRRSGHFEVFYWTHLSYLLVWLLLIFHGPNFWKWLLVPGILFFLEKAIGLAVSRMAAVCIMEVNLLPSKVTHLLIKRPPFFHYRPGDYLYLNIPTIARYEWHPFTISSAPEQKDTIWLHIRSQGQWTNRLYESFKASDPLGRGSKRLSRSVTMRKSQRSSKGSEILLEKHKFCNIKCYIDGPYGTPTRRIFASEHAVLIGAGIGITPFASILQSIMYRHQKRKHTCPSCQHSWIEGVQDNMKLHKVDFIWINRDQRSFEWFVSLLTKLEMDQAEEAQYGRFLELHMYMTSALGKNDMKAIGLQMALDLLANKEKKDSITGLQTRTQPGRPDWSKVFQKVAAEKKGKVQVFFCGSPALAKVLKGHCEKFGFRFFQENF

NADPH oxidase 2 (Homo sapiens), sequence (P04839 whole entry, looked up): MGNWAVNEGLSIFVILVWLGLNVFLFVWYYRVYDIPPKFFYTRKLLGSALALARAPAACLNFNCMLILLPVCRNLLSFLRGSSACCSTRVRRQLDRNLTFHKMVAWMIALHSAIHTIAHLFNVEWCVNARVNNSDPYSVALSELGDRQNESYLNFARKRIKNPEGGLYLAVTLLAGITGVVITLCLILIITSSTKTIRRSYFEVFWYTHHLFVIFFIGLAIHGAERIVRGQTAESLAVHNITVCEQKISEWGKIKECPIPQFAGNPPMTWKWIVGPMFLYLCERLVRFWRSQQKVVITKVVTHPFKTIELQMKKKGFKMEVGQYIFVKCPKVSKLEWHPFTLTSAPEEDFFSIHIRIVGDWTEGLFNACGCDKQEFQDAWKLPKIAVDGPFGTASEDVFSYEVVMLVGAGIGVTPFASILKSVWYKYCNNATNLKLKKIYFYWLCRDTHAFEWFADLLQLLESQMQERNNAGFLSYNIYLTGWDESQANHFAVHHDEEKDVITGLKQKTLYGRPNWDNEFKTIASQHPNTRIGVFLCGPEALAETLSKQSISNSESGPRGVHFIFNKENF
Streptavidin (Streptomyces avidinii), sequence (P22629 whole entry, looked up): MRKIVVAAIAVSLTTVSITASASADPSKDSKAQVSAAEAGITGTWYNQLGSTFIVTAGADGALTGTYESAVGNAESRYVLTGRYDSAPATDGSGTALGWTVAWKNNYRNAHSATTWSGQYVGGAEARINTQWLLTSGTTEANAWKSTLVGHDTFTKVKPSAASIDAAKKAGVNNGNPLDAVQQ
NADPH oxidase 4 (Homo sapiens), sequence (Q9NPH5 whole entry, looked up): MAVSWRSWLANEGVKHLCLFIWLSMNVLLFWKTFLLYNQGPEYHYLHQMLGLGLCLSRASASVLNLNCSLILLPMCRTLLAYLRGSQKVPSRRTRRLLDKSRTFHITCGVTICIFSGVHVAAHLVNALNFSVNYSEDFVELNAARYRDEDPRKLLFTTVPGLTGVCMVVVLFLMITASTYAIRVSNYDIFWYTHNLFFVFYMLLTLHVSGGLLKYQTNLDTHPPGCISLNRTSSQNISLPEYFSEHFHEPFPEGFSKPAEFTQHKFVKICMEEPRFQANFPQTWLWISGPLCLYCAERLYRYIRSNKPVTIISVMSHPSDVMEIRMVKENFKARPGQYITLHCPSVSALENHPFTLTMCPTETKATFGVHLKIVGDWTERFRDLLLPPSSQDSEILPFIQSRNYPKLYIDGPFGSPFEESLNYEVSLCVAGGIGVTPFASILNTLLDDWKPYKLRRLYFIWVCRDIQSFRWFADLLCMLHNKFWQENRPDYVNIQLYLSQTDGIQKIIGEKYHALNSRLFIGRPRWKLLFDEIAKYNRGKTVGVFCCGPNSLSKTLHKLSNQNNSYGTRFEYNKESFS
Torsin-1A (Homo sapiens), sequence (O14656 whole entry, looked up): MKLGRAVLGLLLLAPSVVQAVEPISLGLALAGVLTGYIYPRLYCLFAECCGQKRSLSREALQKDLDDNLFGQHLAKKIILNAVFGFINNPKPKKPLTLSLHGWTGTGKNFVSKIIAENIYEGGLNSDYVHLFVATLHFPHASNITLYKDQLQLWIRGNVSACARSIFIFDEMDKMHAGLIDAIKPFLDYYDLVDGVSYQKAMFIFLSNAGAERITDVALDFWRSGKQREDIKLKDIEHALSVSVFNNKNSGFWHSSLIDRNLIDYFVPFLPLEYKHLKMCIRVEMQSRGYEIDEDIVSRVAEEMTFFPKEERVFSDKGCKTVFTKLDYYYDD

COC(=O)[C@]1(CCS(=O)(=O)c2ccccc2)N=C(c2ccc(OCCCO)cc2)O[C@@H]1c1ccccc1CN=[N+]=[N-]
composite z-score [1]: 0.419 | z-score [2]: -4.23 (inactive) | z-score [3]: -0.32 (inactive) | z-score [4]: 1.73 (inactive) | z-score [5]: -1.37 (inactive) | composite z-score [6]: 0.379 | composite z-score [7]: 0.0655 | composite z-score (Torsin-1A (Homo sapiens) [8]): 1.33 | composite z-score (Torsin-1A (Homo sapiens) [9]): 0.69 | composite z-score [10]: 0.738 | z-score [11]: -2.11 (inactive) | composite z-score [12]: 0.15 | z-score [13]: 30.4 (active) | z-score [14]: 28 (active) | z-score [15]: 1.82 (inactive) | z-score [16]: 5.19 (inactive) | z-score [17]: -0.505 | z-score [18]: -5.83 (inactive) | z-score [19]: -1.31 (inactive) | z-score [20]: -3.08

COCCCNC(=O)[C@@]1(Sc2ccc(C)cc2)CC(=O)N(C2Cc3ccccc3C2)[C@@H]1c1ccc(CO)cc1I
composite z-score [1]: -0.572 | z-score [2]: -0.712 (inactive) | z-score [3]: -0.141 (inactive) | z-score [4]: 0.0909 (inactive) | z-score [5]: 0.555 (inactive) | composite z-score [6]: -0.962 | composite z-score [7]: -0.157 | composite z-score (Torsin-1A (Homo sapiens) [8]): -0.475 | composite z-score (Torsin-1A (Homo sapiens) [9]): -1.29 | composite z-score [10]: -0.59 | z-score [11]: -0.713 (inactive) | composite z-score [12]: -0.0366 | z-score [13]: 4.51 (inactive) | z-score [14]: 0.427 (inactive) | z-score [15]: -0.23 (inactive) | z-score [16]: -0.0133 (inactive) | z-score [17]: 0.224 | z-score [18]: 2.2 (inactive) | z-score [19]: -1.15 (inactive) | z-score [20]: 1.23

CN(C)CCCN1C(=O)[C@@]2(c3ccc([N+](=O)[O-])cc3)CC(=O)N(CC34CC5CC(CC(C5)C3)C4)[C@@H]2c2ccc(CO)cc21
composite z-score [1]: -0.199 | z-score [2]: 0.278 (inactive) | z-score [3]: 0.878 (inactive) | z-score [4]: -0.0259 (inactive) | z-score [5]: -0.598 (inactive) | composite z-score [6]: -0.472 | composite z-score [7]: -0.0963 | composite z-score (Torsin-1A (Homo sapiens) [8]): -0.524 | composite z-score (Torsin-1A (Homo sapiens) [9]): -0.17 | composite z-score [10]: 0.0109 | z-score [11]: 0.388 (inactive) | composite z-score [12]: -0.0662 | z-score [13]: 2.1 (inactive) | z-score [14]: -0.451 (inactive) | z-score [15]: 1.27 (inactive) | z-score [16]: -0.405 (inactive) | z-score [17]: 0.299 | z-score [18]: -2.29 (inactive) | z-score [19]: -0.0839 (inactive) | z-score [20]: 1.56

COCC(=C=CC[C@H](O)c1cccc(OCCO)c1)C[C@H](O)c1ccccn1
composite z-score [1]: 0.467 | z-score [2]: -0.0843 (inactive) | z-score [3]: -0.368 (inactive) | z-score [4]: 1.34 (inactive) | z-score [5]: -0.527 (inactive) | composite z-score [6]: -0.368 | composite z-score [7]: 0.0497 | composite z-score (Torsin-1A (Homo sapiens) [8]): -0.733 | composite z-score (Torsin-1A (Homo sapiens) [9]): -0.526 | composite z-score [10]: 1.59 | z-score [11]: 0.941 (inactive) | composite z-score [12]: -0.198 | z-score [13]: 8.86 (active) | z-score [14]: 1.16 (inactive) | z-score [15]: 1.49 (inactive) | z-score [16]: 0.674 (inactive) | z-score [17]: 0.789 | z-score [18]: -0.142 (inactive) | z-score [19]: 0.154 (inactive) | z-score [20]: -0.772

CCCC=C(CCC)[C@@H](NP(=O)(c1ccccc1)c1ccccc1)c1ccc(C(F)(F)F)cc1
composite z-score [1]: 0.71 | z-score [2]: -0.407 (inactive) | z-score [3]: 0.592 (inactive) | z-score [4]: 0.0041 (inactive) | z-score [5]: 0.0568 (inactive) | composite z-score [6]: 0.0838 | composite z-score [7]: -0.0833 | composite z-score (Torsin-1A (Homo sapiens) [8]): 0.316 | composite z-score (Torsin-1A (Homo sapiens) [9]): 0.0932 | composite z-score [10]: -0.395 | z-score [11]: -1.5 (inactive) | composite z-score [12]: -0.485 | z-score [13]: -0.56 (inactive) | z-score [14]: -0.647 (inactive) | z-score [15]: -0.309 (inactive) | z-score [16]: -1.24 (inactive) | z-score [17]: 0.828 | z-score [18]: 0.147 (inactive) | z-score [19]: 1.46 (inactive) | z-score [20]: 1.81

[N-]=[N+]=NCc1ccccc1C[C@@]1(C(=O)NCCN2CCOCC2)N=C(c2ccc(OCCCO)cc2)O[C@@H]1c1ccccc1N=[N+]=[N-]
composite z-score [1]: 0.512 | z-score [2]: -5.21 (inactive) | z-score [3]: -0.503 (inactive) | z-score [4]: 0.69 (inactive) | z-score [5]: -1.46 (inactive) | composite z-score [6]: 0.408 | composite z-score [7]: 0.0906 | composite z-score (Torsin-1A (Homo sapiens) [8]): 0.5 | composite z-score (Torsin-1A (Homo sapiens) [9]): 1.73 | composite z-score [10]: -0.492 | z-score [11]: -0.337 (inactive) | composite z-score [12]: 0.534 | z-score [13]: 31.3 (active) | z-score [14]: 27.4 (active) | z-score [15]: 2.72 (inactive) | z-score [16]: 2.46 (inactive) | z-score [17]: 1.17 | z-score [18]: -3.58 (inactive) | z-score [19]: -1.36 (inactive) | z-score [20]: -2.32

CN(C)C(=O)[C@]1(CCC(=O)OC(C)(C)C)N=C(c2ccc(OCCCO)cc2)O[C@@H]1c1ccccc1
composite z-score [1]: 0.677 | z-score [2]: 0.325 (inactive) | z-score [3]: 1.02 (inactive) | z-score [4]: 0.493 (inactive) | z-score [5]: 0.524 (inactive) | composite z-score [6]: -0.092 | composite z-score [7]: -0.0791 | composite z-score (Torsin-1A (Homo sapiens) [8]): 0.69 | composite z-score (Torsin-1A (Homo sapiens) [9]): 2.2 | composite z-score [10]: -0.857 | z-score [11]: 0.94 (inactive) | composite z-score [12]: 0.217 | z-score [13]: 22.5 (active) | z-score [14]: 6.32 (inactive) | z-score [15]: -0.0962 (inactive) | z-score [16]: 0.84 (inactive) | z-score [17]: -0.408 | z-score [18]: 1.24 (inactive) | z-score [19]: 0.419 (inactive) | z-score [20]: -0.229

COCCCNC(=O)[C@]1(CCC(=O)OC(C)(C)C)N=C(c2ccc(OCCCO)cc2)O[C@@H]1c1ccccc1
composite z-score [1]: 0.163 | z-score [2]: 0.11 (inactive) | z-score [3]: 1.2 (inactive) | z-score [4]: 0.699 (inactive) | z-score [5]: -0.625 (inactive) | composite z-score [6]: 0.172 | composite z-score [7]: 0.346 | composite z-score (Torsin-1A (Homo sapiens) [8]): 1.11 | composite z-score (Torsin-1A (Homo sapiens) [9]): 2.06 | composite z-score [10]: -1.52 | z-score [11]: 0.134 (inactive) | composite z-score [12]: -0.166 | z-score [13]: 14.7 (active) | z-score [14]: 1.61 (inactive) | z-score [15]: 0.58 (inactive) | z-score [16]: 0.57 (inactive) | z-score [17]: -0.507 | z-score [18]: -0.00397 (inactive) | z-score [19]: 0.689 (inactive) | z-score [20]: -0.139

CC[C@H]1C2=C3C(CC[C@H]4C(OCc5ccc(F)cc5C(F)(F)F)OC[C@](C)([C@@H]34)N(C(=O)OC(C)(C)C)C2)C2COC(=O)OCC21 (stereo not given in full)
composite z-score [1]: 0.0641 | z-score [2]: -2.57 (inactive) | z-score [3]: 0.265 (inactive) | z-score [4]: 0.576 (inactive) | z-score [5]: 0.204 (inactive) | composite z-score [6]: 1.44 | composite z-score [7]: 0.0003 | composite z-score (Torsin-1A (Homo sapiens) [8]): 0.246 | composite z-score (Torsin-1A (Homo sapiens) [9]): 0.666 | composite z-score [10]: 0.0392 | z-score [11]: -2.17 (inactive) | composite z-score [12]: 0.513 | z-score [13]: 1.28 (inactive) | z-score [14]: 0.584 (inactive) | z-score [15]: 1.63 (inactive) | z-score [16]: 0.91 (inactive) | z-score [17]: -0.445 | z-score [18]: -0.582 (inactive) | z-score [19]: -1.74 (inactive) | z-score [20]: -1.5
